Data reported in PubChem BioAssay.
For some assays here: Entries with a potency or affinity are not part of this list. Activity calls are given as the source filed them. Unless noted, the rule behind the calls is not given here.

How the values were obtained:
[1] = antimalarial activity against Dd2 strain (AID 2302;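 active = growth inhibition above 50% at the single 2 µM test dose, taken to imply half-maximal potency below 2 µM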;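 note: 0% = DMSO untreated growth and 100% = chloroquine plus artemisinin killed control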); conditions: P. falciparum Dd2 in RBCs, LDH growth readout, 72 h; at 2 µM; active compounds read high
[2] = biological target: L-lactate dehydrogenase (Plasmodium falciparum (isolate CDC / Honduras)) (UniProt Q27743); test: PfLDH activity inhibition – cell lysate, 3D7 strain, counter-screen for P. falciparum growth inhibition project (AID 2304);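 note: 0% = vehicle and 100% = reference inhibitor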; conditions: P. falciparum 3D7 crude extract, LDH APAD/NBT absorbance; at 2 µM; active compounds read high
L-lactate dehydrogenase (Plasmodium falciparum (isolate CDC / Honduras)), sequence (Q27743 whole entry, looked up): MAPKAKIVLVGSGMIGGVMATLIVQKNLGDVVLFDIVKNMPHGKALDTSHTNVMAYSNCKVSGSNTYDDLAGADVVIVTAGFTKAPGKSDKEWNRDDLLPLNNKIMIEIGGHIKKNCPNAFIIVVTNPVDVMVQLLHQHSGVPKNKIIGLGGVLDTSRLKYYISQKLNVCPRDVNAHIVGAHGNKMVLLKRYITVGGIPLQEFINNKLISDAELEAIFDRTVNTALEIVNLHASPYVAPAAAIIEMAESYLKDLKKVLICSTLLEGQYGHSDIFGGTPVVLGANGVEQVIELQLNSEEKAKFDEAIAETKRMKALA

[3] = inhibition of 3D7 malaria parasite growth – strain 3D7 (AID 2306);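 note: 0% = DMSO wells and 100% = chloroquine plus artemisinin control wells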; conditions: P. falciparum 3D7 erythrocytic growth, LDH absorbance, 72 h; at 2 µM; active compounds read high
[4] = biological target: Calcium-dependent protein kinase 1 (Plasmodium falciparum (isolate 3D7)) (UniProt P62344); test: PfCDPK1 kinase inhibitors, biochemical, TCAMS library (AID 1159585; cut-off not given, nearly all actives have IC50 up to about 0.98 µM;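 note: inhibitors leave more ATP so luminescence rises with inhibition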); conditions: recombinant PfCDPK1, Kinase-Glo ATP depletion luminescence
Calcium-dependent protein kinase 1 (Plasmodium falciparum (isolate 3D7)), sequence (P62344 whole entry, looked up): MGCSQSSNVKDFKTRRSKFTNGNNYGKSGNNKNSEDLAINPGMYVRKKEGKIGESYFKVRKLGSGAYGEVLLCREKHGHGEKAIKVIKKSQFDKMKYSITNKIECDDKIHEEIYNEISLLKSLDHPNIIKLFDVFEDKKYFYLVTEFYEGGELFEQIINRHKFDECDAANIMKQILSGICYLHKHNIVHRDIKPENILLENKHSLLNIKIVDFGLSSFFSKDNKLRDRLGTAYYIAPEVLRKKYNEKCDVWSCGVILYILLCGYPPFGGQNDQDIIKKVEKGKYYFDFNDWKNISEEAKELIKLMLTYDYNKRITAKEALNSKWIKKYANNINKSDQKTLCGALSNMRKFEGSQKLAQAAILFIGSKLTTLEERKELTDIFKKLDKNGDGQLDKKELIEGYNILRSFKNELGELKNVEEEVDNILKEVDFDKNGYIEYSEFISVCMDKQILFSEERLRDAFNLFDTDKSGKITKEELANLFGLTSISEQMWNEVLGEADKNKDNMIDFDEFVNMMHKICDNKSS

[5] = biological target: Plasmodium falciparum protein kinase 6 (PK6, PF3D7_1337100) (UniProt Q8IDW1); test: PfPK6 kinase inhibitors, biochemical, TCAMS library (AID 1159586); conditions: recombinant PfPK6, Kinase-Glo ATP depletion luminescence
Plasmodium falciparum protein kinase 6 (PK6, PF3D7_1337100), sequence (Q8IDW1 1-305): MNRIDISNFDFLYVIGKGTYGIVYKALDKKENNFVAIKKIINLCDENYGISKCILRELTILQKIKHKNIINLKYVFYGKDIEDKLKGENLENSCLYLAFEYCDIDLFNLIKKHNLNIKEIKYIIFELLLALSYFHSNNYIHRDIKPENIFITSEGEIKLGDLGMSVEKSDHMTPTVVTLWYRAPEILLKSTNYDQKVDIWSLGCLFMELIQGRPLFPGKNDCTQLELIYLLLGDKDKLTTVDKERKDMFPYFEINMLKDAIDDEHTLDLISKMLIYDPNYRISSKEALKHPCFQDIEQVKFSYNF

[6] = biological target: Protein kinase 7 (PK7), Plasmodium falciparum 3D7 (PF3D7_0213400) (UniProt Q7YTF7); test: inhibition of Plasmodium PK7 catalytic activity – biochemical, TCAMS antimalarial set, Kinase-Glo luminescence (AID 1159587); conditions: recombinant PfPK7, Kinase-Glo ATP depletion luminescence
Protein kinase 7 (PK7), Plasmodium falciparum 3D7 (PF3D7_0213400), sequence (Q7YTF7 1-343): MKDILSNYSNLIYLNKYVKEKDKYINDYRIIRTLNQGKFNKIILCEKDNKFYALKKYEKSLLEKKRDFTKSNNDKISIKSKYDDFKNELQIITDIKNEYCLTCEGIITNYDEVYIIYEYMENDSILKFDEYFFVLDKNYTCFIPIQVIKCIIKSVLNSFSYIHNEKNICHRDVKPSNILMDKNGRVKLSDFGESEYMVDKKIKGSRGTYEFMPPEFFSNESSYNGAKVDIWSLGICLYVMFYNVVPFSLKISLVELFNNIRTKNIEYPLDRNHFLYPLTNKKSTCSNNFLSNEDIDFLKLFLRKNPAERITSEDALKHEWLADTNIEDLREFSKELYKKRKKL

[7] = biological target: Calcium-dependent protein kinase 4 (Plasmodium falciparum (isolate 3D7)) (UniProt Q8IBS5); test: PfCDPK4 kinase inhibitors, biochemical, TCAMS library (AID 1159588; cut-off not given, nearly all actives have IC50 up to about 0.91 µM); conditions: recombinant PfCDPK4, Kinase-Glo ATP depletion luminescence
Calcium-dependent protein kinase 4 (Plasmodium falciparum (isolate 3D7)), sequence (Q8IBS5 whole entry, looked up): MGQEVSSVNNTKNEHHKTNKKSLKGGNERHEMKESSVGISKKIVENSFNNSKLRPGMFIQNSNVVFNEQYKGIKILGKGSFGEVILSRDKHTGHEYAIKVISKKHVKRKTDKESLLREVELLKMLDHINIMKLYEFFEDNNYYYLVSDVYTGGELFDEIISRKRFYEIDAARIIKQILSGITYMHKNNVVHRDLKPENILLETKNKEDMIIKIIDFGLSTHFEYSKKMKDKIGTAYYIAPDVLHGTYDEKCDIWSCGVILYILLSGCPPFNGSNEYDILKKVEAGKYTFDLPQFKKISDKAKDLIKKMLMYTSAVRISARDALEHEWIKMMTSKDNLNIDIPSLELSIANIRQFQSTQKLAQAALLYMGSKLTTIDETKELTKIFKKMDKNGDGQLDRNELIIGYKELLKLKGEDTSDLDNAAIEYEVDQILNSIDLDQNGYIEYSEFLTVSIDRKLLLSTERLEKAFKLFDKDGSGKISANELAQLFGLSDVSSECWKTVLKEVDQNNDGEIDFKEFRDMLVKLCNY

[8] = human hepatoma cell viability loss – ATP luminescence, cytotoxicity control for P. falciparum antimalarial project, primary screen (AID 2303;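 active = inhibition above 50%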;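 note: 0% = DMSO wells and 100% = digitonin-killed cells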); conditions: HepG2 viability, 24-48 h, at 10 µM, active compounds read high

COc1ccc2c(OC)cccc2c1CNCCCCCCNCc1c(OC)ccc2c(OC)cccc12
active: growth inhibition [3] 92%
inactive: growth inhibition [1] 28% | inhibition [2] -5% | outcome [4] | outcome [5] | outcome [6] | outcome [7]

Nc1nc(Cc2ccc(Cl)cc2)nc(Cc2ccc(Cl)cc2)n1
active: growth inhibition [3] 85%
inactive: growth inhibition [1] -2% | inhibition [2] 2% | outcome [4] | outcome [5] | outcome [6] | outcome [7]

CC(C)c1ccc(Cn2cc(-c3ccncc3)c3cc(OCc4ccccc4)ccc32)cc1
active: growth inhibition [1] 88% | growth inhibition [3] 99%
inactive: inhibition [2] -1% | outcome [4] | outcome [5] | outcome [6] | outcome [7]

Cc1[nH]c(C)c(-c2ccc(Oc3ccc(Cl)c(Cl)c3)cc2)c(=O)c1Cl
active: growth inhibition [1] 97% | growth inhibition [3] 100%
inactive: inhibition [2] -1% | outcome [4] | outcome [5] | outcome [6] | outcome [7]

Nc1nc(N)c2c(Sc3ccc(F)cc3)cccc2n1
active: growth inhibition [3] 88%
inactive: growth inhibition [1] -3% | inhibition [2] 3% | outcome [4] | outcome [5] | outcome [6] | outcome [7]

FC(F)(F)c1ccc2c(NCCCNc3ccnc4cc(C(F)(F)F)ccc34)ccnc2c1
inactive: inhibition [2] 3% | outcome [4] | outcome [5] | outcome [6] | outcome [7]
active: growth inhibition [1] 101% | growth inhibition [3] 100%

Nc1ccncc1C(=O)NCCCCN1CCN(c2nsc3ccccc23)CC1
inactive: growth inhibition [1] 9% | inhibition [2] 6% | outcome [4] | outcome [5] | outcome [6] | outcome [7]
active: growth inhibition [3] 101%

CCOC(=O)c1c(-c2ccccc2)c(C(=O)OCC)n2ccccc12
inactive: inhibition [2] -1% | outcome [4] | outcome [5] | outcome [6] | outcome [7]
active: growth inhibition [1] 70% | growth inhibition [3] 93%

NC(N)=NC(=O)Nc1ccc(Cl)c([N+](=O)[O-])c1
inactive: growth inhibition [1] 9% | inhibition [2] -8% | outcome [4] | outcome [5] | outcome [6] | outcome [7]
active: growth inhibition [3] 97%

Nc1nc(N)c2c(Oc3cc(Cl)c(Cl)c(Cl)c3)cccc2n1
active: growth inhibition [1] 92% | growth inhibition [3] 101%
inactive: inhibition [2] 4% | outcome [4] | outcome [5] | outcome [6] | outcome [7]

Nc1nc(N)c2c3c(ccc2n1)CCC3
active: growth inhibition [3] 92%
inactive: growth inhibition [1] 2% | inhibition [2] -3% | outcome [4] | outcome [5] | outcome [6] | outcome [7]

Cc1[nH]c(C)c(-c2ccc(S(=O)(=O)c3ccc(Cl)cc3)cc2)c(=O)c1Br
inactive: inhibition [2] 5% | outcome [4] | outcome [5] | outcome [6] | outcome [7]
active: growth inhibition [1] 97% | growth inhibition [3] 97%

NC(N)=NC(=O)Nc1ccc(Cl)c(C(F)(F)F)c1
active: growth inhibition [3] 100%
inactive: growth inhibition [1] 13% | inhibition [2] 3% | outcome [4] | outcome [5] | outcome [6] | outcome [7]

Cc1nc(C)c(-c2ccc(Oc3ccc(OC(F)(F)F)cc3)cc2)c(OC(=O)c2ccc(CN(C)C)cc2)c1Cl
active: growth inhibition [1] 98% | growth inhibition [3] 98%
inactive: inhibition [2] 6% | outcome [4] | outcome [5] | outcome [6] | outcome [7]

CCCc1ccc(Cc2cnc3nc(N)nc(N)c3c2C)cc1
inactive: growth inhibition [1] -3% | inhibition [2] 4% | outcome [4] | outcome [5] | outcome [6] | outcome [7]
active: growth inhibition [3] 98%

Cc1cc(=O)c(-c2ccc(S(=O)(=O)c3ccc(Cl)cc3)cc2)c(C)[nH]1
active: growth inhibition [1] 80% | growth inhibition [3] 92%
inactive: inhibition [2] 4% | outcome [4] | outcome [5] | outcome [6] | outcome [7]

CC(CC1CCCCC1)NCc1ccccc1OCCC(=O)N1CCCC1C(N)=O (stereo unspecified)
inactive: inhibition [8] 5% | inhibition [2] 8% | outcome [4] | outcome [5] | outcome [6] | outcome [7]
active: growth inhibition [3] 97%

COc1cc2c(cc1C(F)(F)F)N(C(=O)Nc1ccc(Br)cn1)CC2
active: growth inhibition [3] 97%
inactive: inhibition [8] 16% | inhibition [2] -3% | outcome [4] | outcome [5] | outcome [6] | outcome [7]

O=C(Nc1nccs1)c1sc2ccccc2c1O
inactive: inhibition [8] -2% | inhibition [2] -1% | outcome [4] | outcome [5] | outcome [6] | outcome [7]
active: growth inhibition [3] 96%

Oc1cc2ccccc2cc1CNC1CCCCC1
active: growth inhibition [1] 89% | growth inhibition [3] 98%
inactive: inhibition [2] -9% | outcome [4] | outcome [5] | outcome [6] | outcome [7]

COc1ccc(N=C(N)Nc2ccccc2)nc1Cc1ccccc1
active: growth inhibition [3] 81%
inactive: inhibition [8] 17% | inhibition [2] -6% | outcome [4] | outcome [5] | outcome [6] | outcome [7]

Cc1cc(OCCCN2CCCC2)ccc1NC(=O)COc1ccc(Cl)cc1C(=O)c1cc(C#N)cc(C(F)(F)F)c1
inactive: inhibition [8] 18% | inhibition [2] 2% | outcome [4] | outcome [5] | outcome [6] | outcome [7]
active: growth inhibition [3] 85%

NC(=O)c1sc(-n2cnc3ccc(C(=O)NCCN4CCOCC4)cc32)cc1OCc1ccccc1C(F)(F)F
active: growth inhibition [3] 81%
inactive: inhibition [8] -15% | inhibition [2] 1% | outcome [4] | outcome [5] | outcome [6] | outcome [7]
